# Measured values: ChEMBL document CHEMBL1961873, “Compounds: GSK PKIS; Assays: Nanosyn kinase panel” (2012)
# What was measured:
# [1] = target: RAC-alpha serine/threonine-protein kinase (Homo sapiens) (UniProt P31749); details: at 0.1 µM
# [2] = target: RAC-alpha serine/threonine-protein kinase (Homo sapiens) (UniProt P31749); details: at 1 µM
# [3] = target: RAC-beta serine/threonine-protein kinase (Homo sapiens) (UniProt P31751); details: at 0.1 µM
# [4] = target: RAC-beta serine/threonine-protein kinase (Homo sapiens) (UniProt P31751); details: at 1 µM
# [5] = target: RAC-gamma serine/threonine-protein kinase (Homo sapiens) (UniProt Q9Y243); details: at 0.1 µM
# [6] = target: RAC-gamma serine/threonine-protein kinase (Homo sapiens) (UniProt Q9Y243); details: at 1 µM
# [7] = target: G protein-coupled receptor kinase 6 (Homo sapiens) (UniProt P43250); details: at 0.1 µM
# [8] = target: G protein-coupled receptor kinase 6 (Homo sapiens) (UniProt P43250); details: at 1 µM
# [9] = target: Rhodopsin kinase GRK7 (Homo sapiens) (UniProt Q8WTQ7); details: at 0.1 µM
# [10] = target: Rhodopsin kinase GRK7 (Homo sapiens) (UniProt Q8WTQ7); details: at 1 µM
# [11] = target: Serine/threonine-protein kinase MRCK alpha (Homo sapiens) (UniProt Q5VT25); details: at 0.1 µM
# [12] = target: Serine/threonine-protein kinase MRCK alpha (Homo sapiens) (UniProt Q5VT25); details: at 1 µM
# [13] = target: Serine/threonine-protein kinase MRCK beta (Homo sapiens) (UniProt Q9Y5S2); details: at 0.1 µM
# [14] = target: Serine/threonine-protein kinase MRCK beta (Homo sapiens) (UniProt Q9Y5S2); details: at 1 µM
# [15] = target: Ribosomal protein S6 kinase alpha-5 (Homo sapiens) (UniProt O75582); details: at 0.1 µM
# [16] = target: Ribosomal protein S6 kinase alpha-5 (Homo sapiens) (UniProt O75582); details: at 1 µM
# [17] = target: Ribosomal protein S6 kinase alpha-4 (Homo sapiens) (UniProt O75676); details: at 0.1 µM
# [18] = target: Ribosomal protein S6 kinase alpha-4 (Homo sapiens) (UniProt O75676); details: at 1 µM
# [19] = target: Ribosomal protein S6 kinase beta-1 (Homo sapiens) (UniProt P23443); details: at 0.1 µM
# [20] = target: Ribosomal protein S6 kinase beta-1 (Homo sapiens) (UniProt P23443); details: at 1 µM
# [21] = target: 3-phosphoinositide-dependent protein kinase 1 (Homo sapiens) (UniProt O15530); details: at 0.1 µM;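 note: values are mean inhibition of PDK1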
# [22] = target: cAMP-dependent protein kinase catalytic subunit alpha (Homo sapiens) (UniProt P17612); details: at 0.1 µM
# [23] = target: cAMP-dependent protein kinase catalytic subunit alpha (Homo sapiens) (UniProt P17612); details: at 1 µM
# [24] = target: Protein kinase C alpha type (Homo sapiens) (UniProt P17252); details: at 0.1 µM
# [25] = target: Protein kinase C alpha type (Homo sapiens) (UniProt P17252); details: at 1 µM
# [26] = target: Protein kinase C beta type (Homo sapiens) (UniProt P05771); details: at 0.1 µM
# [27] = target: Protein kinase C beta type (Homo sapiens) (UniProt P05771); details: at 1 µM
# [28] = target: Protein kinase C eta type (Homo sapiens) (UniProt P24723); details: at 0.1 µM
# [29] = target: Protein kinase C eta type (Homo sapiens) (UniProt P24723); details: at 1 µM
# [30] = target: Protein kinase C gamma type (Homo sapiens) (UniProt P05129); details: at 0.1 µM
# [31] = target: Protein kinase C gamma type (Homo sapiens) (UniProt P05129); details: at 1 µM
# [32] = target: Protein kinase C iota type (Homo sapiens) (UniProt P41743); details: at 0.1 µM
# [33] = target: Protein kinase C iota type (Homo sapiens) (UniProt P41743); details: at 1 µM
# [34] = target: Protein kinase C theta type (Homo sapiens) (UniProt Q04759); details: at 0.1 µM
# [35] = target: Protein kinase C theta type (Homo sapiens) (UniProt Q04759); details: at 1 µM
# [36] = target: Protein kinase C beta type (Homo sapiens) (UniProt P05771); details: at 0.1 µM; remark: listed apart in the source
# [37] = target: Protein kinase C beta type (Homo sapiens) (UniProt P05771); details: at 1 µM; remark: listed apart in the source
# [38] = target: Serine/threonine-protein kinase D1 (Homo sapiens) (UniProt Q15139); details: at 0.1 µM
# [39] = target: Serine/threonine-protein kinase D1 (Homo sapiens) (UniProt Q15139); details: at 1 µM
# [40] = target: Serine/threonine-protein kinase D2 (Homo sapiens) (UniProt Q9BZL6); details: at 0.1 µM
# [41] = target: Serine/threonine-protein kinase D2 (Homo sapiens) (UniProt Q9BZL6); details: at 1 µM
# [42] = target: Serine/threonine-protein kinase D3 (Homo sapiens) (UniProt O94806); details: at 0.1 µM
# [43] = target: Serine/threonine-protein kinase D3 (Homo sapiens) (UniProt O94806); details: at 1 µM
# [44] = target: cGMP-dependent protein kinase 1 (Homo sapiens) (UniProt Q13976); details: at 0.1 µM
# [45] = target: cGMP-dependent protein kinase 1 (Homo sapiens) (UniProt Q13976); details: at 1 µM
# [46] = target: cGMP-dependent protein kinase 2 (Homo sapiens) (UniProt Q13237); details: at 0.1 µM
# [47] = target: cGMP-dependent protein kinase 2 (Homo sapiens) (UniProt Q13237); details: at 1 µM
# [48] = target: cAMP-dependent protein kinase catalytic subunit PRKX (Homo sapiens) (UniProt P51817); details: at 0.1 µM
# [49] = target: cAMP-dependent protein kinase catalytic subunit PRKX (Homo sapiens) (UniProt P51817); details: at 1 µM
# [50] = target: Rho-associated protein kinase 1 (Homo sapiens) (UniProt Q13464); details: at 0.1 µM
# [51] = target: Rho-associated protein kinase 1 (Homo sapiens) (UniProt Q13464); details: at 1 µM
# [52] = target: Rho-associated protein kinase 2 (Homo sapiens) (UniProt O75116); details: at 0.1 µM
# [53] = target: Rho-associated protein kinase 2 (Homo sapiens) (UniProt O75116); details: at 1 µM
# [54] = target: Ribosomal protein S6 kinase alpha-1 (Homo sapiens) (UniProt Q15418); details: at 0.1 µM
# [55] = target: Ribosomal protein S6 kinase alpha-1 (Homo sapiens) (UniProt Q15418); details: at 1 µM
# Protein kinase C beta type (Homo sapiens), sequence (P05771 2-671 limits assumed): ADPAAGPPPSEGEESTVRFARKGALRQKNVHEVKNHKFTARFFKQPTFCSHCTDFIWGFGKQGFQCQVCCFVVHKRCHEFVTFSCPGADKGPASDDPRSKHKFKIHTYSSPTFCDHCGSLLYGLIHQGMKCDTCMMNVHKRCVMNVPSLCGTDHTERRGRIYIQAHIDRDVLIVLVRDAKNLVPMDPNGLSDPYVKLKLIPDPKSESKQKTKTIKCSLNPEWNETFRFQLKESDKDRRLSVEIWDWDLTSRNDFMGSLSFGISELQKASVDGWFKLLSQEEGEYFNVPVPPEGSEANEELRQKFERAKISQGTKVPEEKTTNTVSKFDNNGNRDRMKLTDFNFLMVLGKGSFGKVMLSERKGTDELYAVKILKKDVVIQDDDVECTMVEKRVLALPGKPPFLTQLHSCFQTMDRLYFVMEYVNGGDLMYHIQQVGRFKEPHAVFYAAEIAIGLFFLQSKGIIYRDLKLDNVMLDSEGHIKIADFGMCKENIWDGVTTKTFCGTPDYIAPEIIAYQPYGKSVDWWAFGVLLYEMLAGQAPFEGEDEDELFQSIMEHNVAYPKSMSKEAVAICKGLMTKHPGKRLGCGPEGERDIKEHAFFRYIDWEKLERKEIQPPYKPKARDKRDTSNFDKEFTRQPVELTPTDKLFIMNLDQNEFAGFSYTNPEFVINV
# Ribosomal protein S6 kinase alpha-1 (Homo sapiens), sequence (Q15418 whole entry): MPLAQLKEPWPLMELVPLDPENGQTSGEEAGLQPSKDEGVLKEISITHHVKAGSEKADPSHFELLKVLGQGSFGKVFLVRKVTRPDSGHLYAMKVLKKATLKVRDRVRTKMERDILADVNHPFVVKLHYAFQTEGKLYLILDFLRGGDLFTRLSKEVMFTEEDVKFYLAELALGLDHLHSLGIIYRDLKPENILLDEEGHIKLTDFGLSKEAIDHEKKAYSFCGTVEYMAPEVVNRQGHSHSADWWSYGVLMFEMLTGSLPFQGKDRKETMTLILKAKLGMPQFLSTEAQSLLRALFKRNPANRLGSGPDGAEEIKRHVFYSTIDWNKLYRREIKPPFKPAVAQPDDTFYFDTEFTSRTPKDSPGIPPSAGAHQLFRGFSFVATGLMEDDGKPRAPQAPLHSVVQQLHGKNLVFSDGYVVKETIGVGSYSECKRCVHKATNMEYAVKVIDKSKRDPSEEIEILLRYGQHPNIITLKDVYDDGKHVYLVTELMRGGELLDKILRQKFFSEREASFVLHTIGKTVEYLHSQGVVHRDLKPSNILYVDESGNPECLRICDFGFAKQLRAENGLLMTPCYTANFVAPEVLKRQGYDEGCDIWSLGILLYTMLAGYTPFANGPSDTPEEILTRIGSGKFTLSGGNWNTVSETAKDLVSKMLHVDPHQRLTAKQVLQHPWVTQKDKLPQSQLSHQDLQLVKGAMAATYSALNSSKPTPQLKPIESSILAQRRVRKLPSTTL
# RAC-gamma serine/threonine-protein kinase (Homo sapiens), sequence (Q9Y243 whole entry): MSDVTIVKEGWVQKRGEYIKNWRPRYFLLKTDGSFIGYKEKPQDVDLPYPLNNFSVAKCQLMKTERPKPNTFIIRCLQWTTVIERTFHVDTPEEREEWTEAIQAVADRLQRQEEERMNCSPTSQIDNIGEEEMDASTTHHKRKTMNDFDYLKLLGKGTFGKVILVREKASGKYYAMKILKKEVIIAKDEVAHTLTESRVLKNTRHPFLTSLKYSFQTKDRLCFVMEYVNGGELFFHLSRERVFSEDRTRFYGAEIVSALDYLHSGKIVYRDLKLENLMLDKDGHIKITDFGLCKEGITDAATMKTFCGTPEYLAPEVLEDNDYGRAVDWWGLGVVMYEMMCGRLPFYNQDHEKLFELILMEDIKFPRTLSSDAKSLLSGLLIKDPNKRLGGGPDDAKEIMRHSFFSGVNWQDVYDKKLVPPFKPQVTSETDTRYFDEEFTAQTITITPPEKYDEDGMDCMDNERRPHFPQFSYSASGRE
# Serine/threonine-protein kinase MRCK alpha (Homo sapiens), sequence (Q5VT25 whole entry): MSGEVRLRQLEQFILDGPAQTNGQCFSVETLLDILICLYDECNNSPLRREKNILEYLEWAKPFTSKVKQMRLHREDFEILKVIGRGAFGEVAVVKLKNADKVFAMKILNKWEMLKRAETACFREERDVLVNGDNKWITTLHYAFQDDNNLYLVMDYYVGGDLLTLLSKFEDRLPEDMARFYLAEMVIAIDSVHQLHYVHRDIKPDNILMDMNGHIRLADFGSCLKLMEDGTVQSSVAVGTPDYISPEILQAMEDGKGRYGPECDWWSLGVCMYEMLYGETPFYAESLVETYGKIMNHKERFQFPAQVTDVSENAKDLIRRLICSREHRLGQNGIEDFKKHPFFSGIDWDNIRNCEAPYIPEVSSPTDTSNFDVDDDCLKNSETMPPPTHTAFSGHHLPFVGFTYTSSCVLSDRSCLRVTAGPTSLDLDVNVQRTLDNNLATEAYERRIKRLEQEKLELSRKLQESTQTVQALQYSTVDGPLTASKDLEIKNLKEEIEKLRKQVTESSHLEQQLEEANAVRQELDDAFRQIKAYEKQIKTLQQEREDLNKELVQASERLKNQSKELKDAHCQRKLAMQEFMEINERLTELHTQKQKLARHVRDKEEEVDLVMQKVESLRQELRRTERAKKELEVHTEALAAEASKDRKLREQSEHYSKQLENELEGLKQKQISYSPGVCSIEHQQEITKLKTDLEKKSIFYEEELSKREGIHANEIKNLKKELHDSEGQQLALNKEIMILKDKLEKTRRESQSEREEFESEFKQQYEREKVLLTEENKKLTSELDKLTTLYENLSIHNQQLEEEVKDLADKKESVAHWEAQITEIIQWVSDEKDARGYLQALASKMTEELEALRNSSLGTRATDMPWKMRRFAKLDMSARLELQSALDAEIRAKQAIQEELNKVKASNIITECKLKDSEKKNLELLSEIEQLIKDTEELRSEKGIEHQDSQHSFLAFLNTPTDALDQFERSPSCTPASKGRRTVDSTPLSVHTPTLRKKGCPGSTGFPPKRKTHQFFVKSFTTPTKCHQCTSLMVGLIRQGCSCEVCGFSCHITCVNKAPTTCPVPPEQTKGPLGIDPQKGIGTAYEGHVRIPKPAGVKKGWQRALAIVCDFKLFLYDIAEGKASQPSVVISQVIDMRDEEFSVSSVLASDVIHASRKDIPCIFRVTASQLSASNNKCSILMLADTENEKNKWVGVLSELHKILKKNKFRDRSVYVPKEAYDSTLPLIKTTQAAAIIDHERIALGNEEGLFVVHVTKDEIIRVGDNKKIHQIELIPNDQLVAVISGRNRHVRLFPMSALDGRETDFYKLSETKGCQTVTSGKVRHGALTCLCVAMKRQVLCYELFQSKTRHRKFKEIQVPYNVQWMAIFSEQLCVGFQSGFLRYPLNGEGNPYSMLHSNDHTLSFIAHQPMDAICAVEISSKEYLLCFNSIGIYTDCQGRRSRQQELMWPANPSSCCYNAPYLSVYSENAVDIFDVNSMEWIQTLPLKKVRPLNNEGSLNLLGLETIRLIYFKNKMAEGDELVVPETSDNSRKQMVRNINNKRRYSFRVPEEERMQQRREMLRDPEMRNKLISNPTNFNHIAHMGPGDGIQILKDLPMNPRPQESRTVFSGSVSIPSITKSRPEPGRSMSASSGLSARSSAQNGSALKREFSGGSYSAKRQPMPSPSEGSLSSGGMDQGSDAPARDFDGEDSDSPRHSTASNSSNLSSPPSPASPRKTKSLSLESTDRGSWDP
# cGMP-dependent protein kinase 2 (Homo sapiens), sequence (Q13237 whole entry): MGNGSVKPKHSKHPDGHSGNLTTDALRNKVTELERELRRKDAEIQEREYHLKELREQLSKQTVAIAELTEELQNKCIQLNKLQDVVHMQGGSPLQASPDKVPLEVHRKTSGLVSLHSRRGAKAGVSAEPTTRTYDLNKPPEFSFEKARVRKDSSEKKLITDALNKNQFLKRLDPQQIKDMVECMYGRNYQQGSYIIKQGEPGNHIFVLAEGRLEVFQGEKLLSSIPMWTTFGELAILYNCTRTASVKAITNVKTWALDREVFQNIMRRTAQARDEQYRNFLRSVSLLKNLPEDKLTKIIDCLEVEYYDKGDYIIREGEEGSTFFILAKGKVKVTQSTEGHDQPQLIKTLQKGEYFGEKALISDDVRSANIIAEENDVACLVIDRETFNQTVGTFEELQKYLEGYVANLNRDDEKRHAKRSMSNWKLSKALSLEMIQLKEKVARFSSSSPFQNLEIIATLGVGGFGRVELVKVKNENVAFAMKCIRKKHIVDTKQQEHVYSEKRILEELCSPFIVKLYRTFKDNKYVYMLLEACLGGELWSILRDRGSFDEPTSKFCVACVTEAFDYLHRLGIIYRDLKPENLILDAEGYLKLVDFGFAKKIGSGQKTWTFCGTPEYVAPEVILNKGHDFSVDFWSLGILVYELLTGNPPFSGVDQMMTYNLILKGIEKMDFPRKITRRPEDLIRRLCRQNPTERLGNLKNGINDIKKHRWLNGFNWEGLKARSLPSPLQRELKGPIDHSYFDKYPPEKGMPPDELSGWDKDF
structure (smiles),measurement,setting,value
CNC(=O)Oc1cc(C)c(/C=C/c2cncc(C(=O)NC)c2)c(C)c1,inhibition,[1],1.66%
same,inhibition,[2],1.83%
same,inhibition,[3],0.76%
same,inhibition,[4],1.15%
same,inhibition,[5],1.57%
same,inhibition,[6],1.51%
same,inhibition,[7],2.38%
same,inhibition,[8],-2.05%
same,inhibition,[9],0.83%
same,inhibition,[10],-7.52%
same,inhibition,[11],0.96%
same,inhibition,[12],1.01%
same,inhibition,[13],0.52%
same,inhibition,[14],2.49%
same,inhibition,[15],-0.65%
same,inhibition,[16],2.76%
same,inhibition,[17],0.7%
same,inhibition,[18],5.41%
same,inhibition,[19],2.74%
same,inhibition,[20],2.7%
same,inhibition,[21],3.92%
same,inhibition,[22],1.8%
same,inhibition,[23],1.69%
same,inhibition,[24],0.7%
same,inhibition,[25],2.8%
same,inhibition,[26],-0.06%
same,inhibition,[27],0.33%
same,inhibition,[28],0.72%
same,inhibition,[29],3.06%
same,inhibition,[30],2.88%
same,inhibition,[31],5.84%
same,inhibition,[32],1.28%
same,inhibition,[33],3.8%
same,inhibition,[34],0.64%
same,inhibition,[35],-0.84%
same,inhibition,[36],1.05%
same,inhibition,[37],0.33%
same,inhibition,[38],1.91%
same,inhibition,[39],4.8%
same,inhibition,[40],3%
same,inhibition,[41],4.22%
same,inhibition,[42],2.02%
same,inhibition,[43],3.35%
same,inhibition,[44],3.13%
same,inhibition,[45],4.05%
same,inhibition,[46],3.07%
same,inhibition,[47],5.39%
same,inhibition,[48],1.78%
same,inhibition,[49],0.62%
same,inhibition,[50],0.86%
same,inhibition,[51],4.25%
same,inhibition,[52],1.43%
same,inhibition,[53],3.24%
same,inhibition,[54],2.03%
same,inhibition,[55],4.8%
